Holding throughout (experiment): yeast three-hybrid, YBZ-1, SC-Leu-His + 0.5 mM 3-AT, 4 days
Common to all, as to conditions: tags: N-Gal4 AD-HA kept; label: inside an RPR1-promoter hybrid RNA with tandem MS2 sites; ssRNA

The target of assay [1] is PUM1 PUF domain R3-RIK (Homo sapiens, UniProt Q14671 828-1176, C935R;R936I;Q939K). The method in brief: (§1)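 The interaction score is the logarithmic change in variant frequency from input to selection. It uses log2, with a pseudocount of 1 for absent variants, and frequencies came from PCR-amplified, Illumina-sequenced repeat regions. The libraries were Pumilio-1 PUF domains randomized at the three base-contacting residues per repeat, co-expressed with matching RNA elements in strain YBZ-1 (LexA–MS2 coat fusion, HIS3 reporter). Plating lasted four days on SC-Leu (input) or SC-Leu-His + 0.5 mM 3-AT (selection).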

Assay [2] has as its target PUM1 PUF domain R3-RQL (Homo sapiens, UniProt Q14671 828-1176, C935R;R936Q;Q939L). The gist of the method: as §1
Assay [3] addresses PUM1 PUF domain R3-LCR (Homo sapiens, UniProt Q14671 828-1176, C935L;R936C;Q939R). The method in brief: as §1
Assay [4] concerns the target PUM1 PUF domain R4-EFG (Homo sapiens, UniProt Q14671 828-1176, N971E;H972F;Q975G). The method in brief:
as §1

Assay [5] has as its target PUM1 PUF domain R7-KWH (Homo sapiens, UniProt Q14671 828-1176, S1079K;N1080W;E1083H). The gist of the method: as §1
The target in assay [6] is PUM1 PUF domain R5-KNG (Homo sapiens, UniProt Q14671 828-1176, C1007K;R1008N;Q1011G). The gist of the method: as §1
For assay [7], the target named is PUM1 PUF domain R5-KQG (Homo sapiens, UniProt Q14671 828-1176, C1007K;R1008Q;Q1011G). The gist of the method:
as §1

Assay [8] addresses PUM1 PUF domain R5-TQG (Homo sapiens, UniProt Q14671 828-1176, C1007T;R1008Q;Q1011G). The gist of the method: as §1
Assay [9] deals with PUM1 PUF domain R3-SRG (Homo sapiens, UniProt Q14671 828-1176, C935S;Q939G). The gist of the method:
as §1

The target in assay [10] is T1, PUM1 PUF domain R6-VFT (Homo sapiens, UniProt Q14671 828-1176, N1043V;Y1044F;Q1047T).
T1 sequence: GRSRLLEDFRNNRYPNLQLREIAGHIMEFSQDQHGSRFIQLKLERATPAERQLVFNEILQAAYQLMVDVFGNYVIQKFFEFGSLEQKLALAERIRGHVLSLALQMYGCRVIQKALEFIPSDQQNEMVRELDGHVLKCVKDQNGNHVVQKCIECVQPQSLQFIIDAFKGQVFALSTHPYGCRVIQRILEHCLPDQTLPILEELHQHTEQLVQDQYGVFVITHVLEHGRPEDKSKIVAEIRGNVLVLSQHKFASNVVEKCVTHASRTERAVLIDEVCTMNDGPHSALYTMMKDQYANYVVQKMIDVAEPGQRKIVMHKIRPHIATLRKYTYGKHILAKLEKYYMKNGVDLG
The method in brief:
as §1

Turning to “GGCUAGAACUAGUGGAUCCCCCGGCGCCCGGCGGCUCGAGCCCGGGUAAGUGUAAUUAGUCUGCAUGCCGCCGGGCGCCAUGCCUGCAGGUCGACUCUAGAAAACAUG”, the binding signal was 2.73 log2 enrichment (interaction score) in [1], 3.54 log2 enrichment (interaction score) in assay [2] and 1.28 log2 enrichment (interaction score) in assay [3].

Regarding “GGCUAGAACUAGUGGAUCCCCCGGCGCCCGGCGGCUCGAGCCCGGGUAAGUGUAUAUAGUCUGCAUGCCGCCGGGCGCCAUGCCUGCAGGUCGACUCUAGAAAACAUG”, in [4], the binding signal is 1.18 log2 enrichment (interaction score).

“GGCUAGAACUAGUGGAUCCCCCGGCGCCCGGCGGCUCGAGCCCGGGUAAGUAUAAAUAGUCUGCAUGCCGCCGGGCGCCAUGCCUGCAGGUCGACUCUAGAAAACAUG”: in assay [5], the binding signal is 2.68 log2 enrichment (interaction score).

On to “GGCUAGAACUAGUGGAUCCCCCGGCGCCCGGCGGCUCGAGCCCGGGUAAGUGUCAAUAGUCUGCAUGCCGCCGGGCGCCAUGCCUGCAGGUCGACUCUAGAAAACAUG”, for which the binding signal in [6] is 2.59 log2 enrichment (interaction score); in [7], 3.41 log2 enrichment (interaction score).

Consider “GGCUAGAACUAGUGGAUCCCCCGGCGCCCGGCGGCUCGAGCCCGGGUAAGUCUAAAUAGUCUGCAUGCCGCCGGGCGCCAUGCCUGCAGGUCGACUCUAGAAAACAUG”, for which, in assay [5], the binding signal is 5.07 log2 enrichment (interaction score).

With “GGCUAGAACUAGUGGAUCCCCCGGCGCCCGGCGGCUCGAGCCCGGGUAAGUGUGAAUAGUCUGCAUGCCGCCGGGCGCCAUGCCUGCAGGUCGACUCUAGAAAACAUG”, in [8], the binding signal is 2.63 log2 enrichment (interaction score).

Turning to “GGCUAGAACUAGUGGAUCCCCCGGCGCCCGGCGGCUCGAGCCCGGGUAAGUGUUAAUAGUCUGCAUGCCGCCGGGCGCCAUGCCUGCAGGUCGACUCUAGAAAACAUG”, in [6], the binding signal is 4.33 log2 enrichment (interaction score).

Regarding “GGCUAGAACUAGUGGAUCCCCCGGCGCCCGGCGGCUCGAGCCCGGGUAAGUGUAAGUAGUCUGCAUGCCGCCGGGCGCCAUGCCUGCAGGUCGACUCUAGAAAACAUG”, the results for the binding signal in assay [9] and in assay [3] were 2.65 log2 enrichment (interaction score) and 3.54 log2 enrichment (interaction score), respectively.

For “GGCUAGAACUAGUGGAUCCCCCGGCGCCCGGCGGCUCGAGCCCGGGUAAGUGUAAAUAGUCUGCAUGCCGCCGGGCGCCAUGCCUGCAGGUCGACUCUAGAAAACAUG”, the binding signal in [9] is 4.45 log2 enrichment (interaction score); in [10], 2.21 log2 enrichment (interaction score); in assay [8], 0.76 log2 enrichment (interaction score); in assay [4], 3.99 log2 enrichment (interaction score).

Consider “GGCUAGAACUAGUGGAUCCCCCGGCGCCCGGCGGCUCGAGCCCGGGUAAGUGAAAAUAGUCUGCAUGCCGCCGGGCGCCAUGCCUGCAGGUCGACUCUAGAAAACAUG”, for which, in assay [10], the binding signal is 6.61 log2 enrichment (interaction score).

The values are drawn from publication PMC8384837, “Expanding the binding specificity for RNA recognition by a PUF domain”.
